test system: HCC1569; assay: H1.0 immunofluorescence intensity relative to DMSO (% of DMSO); higher = stronger H1.0 induction, active = 140 or more; settings: concentration: 10 µM; 24 h
In short: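 H1.0 nuclear intensity or cell number is stated as percent of the plate control, based on the median of replicates, and HCC1569 values were smoothed for positional effects. These came from HCC1569 and TDF cells treated with compounds at 10 µM for 24 h at 37 °C in triplicate, then fixed in 3.7% formaldehyde and stained with a rabbit anti-H1.0 antibody, an AlexaFluor 647 secondary and DAPI.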
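Further: TDF is a line of transformed human dermal fibroblasts of mesenchymal origin.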

H1.0 immunofluorescence intensity, inactive:
CC12C=CC(=O)C=C1CCC1C2C(O)CC2(C)C1CCC2(O)C(=O)CO (stereo not given) [Prednisolone] 115
CC(N)(Cc1ccc(O)c(O)c1)C(=O)O (racemic) 98.2
COc1c2occc2cc2ccc(=O)oc12 [Xanthotoxin] 103
CC1CCN(CCC2CCCN2S(=O)(=O)c2cccc(O)c2)CC1.Cl (stereo not given) 107
Cl.c1ccc(-n2c(C3=NCCN3)cc3ccccc32)cc1 101
CC[N+](CC)(CC)CC(=O)Nc1c(C)cccc1C.[Br-] [Lidocaine N-ethyl bromide quaternary salt] 94.3
CC1CNCCN1S(=O)(=O)c1cccc2cnccc12.Cl.Cl (stereo not given) [H-7 dihydrochloride] 95
C1CCC(C(CC2CCCCN2)C2CCCCC2)CC1.O=C(O)C=CC(=O)O (stereo not given) 117
CCCCCC=CCC=CCCCCCCCCCCCC(=O)O [13(Z),16(Z)-Docosadienoic acid] 89.9
O=c1ccc2cc(O)c(O)cc2o1 [Esculetin] 101
CN1C(=O)CCC1c1cccnc1 (single isomer, unassigned; (-)) [(-)-Cotinine] 93
CC1(C)CC=C(c2ccccc2)c2cc(/C=C/c3ccc(C(=O)O)cc3)ccc21 111
COc1ccccc1N1CCN(CCCCNC(=O)c2ccc3ccccc3c2)CC1 97.4
O=C([O-])c1cc2cc(Cc3cccnc3)ccc2o1.[Na+] [Furegrelate sodium] 93.7
CC(C)Cc1ccc(CC(=O)O)cc1 [(4-isobutylphenyl)acetic acid] 93.1
CC1=C(C)C(=O)C(CCCCC#CCCCC#CCO)=C(C)C1=O [Docebenone] 110
CCCCC(C)(C)C(O)C=CC1C(O)CC(=O)C1CC=CCCCC(=O)O (stereo not given) [16,16-Dimethyl-prostaglandin E2] 109
CC(C=Cc1cccc(Oc2ccc(F)cc2)c1)N(O)C(N)=O (stereo not given) 89.2
Cc1ccc2c(c1)C(N1CCN(C)CC1)=Nc1cccnc1N2 99
CCn1cc(C(=O)O)c(=O)c2cc(F)c(N3CCN(C)CC3)cc21.CS(=O)(=O)O.O.O [Pefloxacine mesylate dihydrate] 109
CCCCC1CCC(c2nc(-c3ccncc3)no2)CC1 (stereo not given) [4-[5-(4-butylcyclohexyl)-1,2,4-oxadiazol-3-yl]pyridine] 104
O=C([O-])c1cc(=O)c2c(OCC(O)COc3cccc4oc(C(=O)[O-])cc(=O)c34)cccc2o1.[Na+].[Na+] [Disodium Cromoglycate] 103
CC1=CC(=O)C2=C(C)CCC3C(C)C(=O)OC3C12 (stereo not given) [Leucomisine] 95.6
Cl.NCCNC(=O)c1ncsc1-c1cccc(F)c1 [Ro 41-1049 hydrochloride] 104
CCCCCCCCC=CCCCCCCCCCC(=O)O [11(E)-Eicosenoic acid] 102
CCC=CCC=CCC=CCC=CCC=CCC=CCCC(=O)O [Docosahexaenoic acid] 105
CS(=O)c1ccc(-c2nc(-c3ccc(F)cc3)c(-c3ccncc3)[nH]2)cc1.Cl (stereo not given) 117
C[C@H]1CN(C[C@H](Cc2ccccc2)C(=O)NCC(=O)O)CC[C@@]1(C)c1cccc(O)c1 107
O=C1NC(C(=O)O)CS1 (stereo not given) [Procysteine] 98.1
COC(=O)C1C2CC3c4[nH]c5cc(OC)ccc5c4CCN3CC2CC(OC(=O)c2cc(OC)c(OC)c(OC)c2)C1OC (single isomer, unassigned; (-)) [(-)-Isoreserpine] 98
Cc1cc2nc3c(=O)[nH]c(=O)nc-3n(C)c2cc1C=O 115
O=C1c2c(O)cc(O)cc2O[C@H](c2cc(O)c(O)c(O)c2)[C@H]1O 93.3
CCCCCCCC/C=C\CCCCCCCC(=O)NCC(=O)O [[(9Z)-9-octadecenoylamino]acetic acid] 100
CCCCCCCCCCCCCCC(O)C(O)C(N)CO (stereo not given) [Phytosphingosine] 104
CC1C(=O)OC2C(O)C34C5CC(C(C)(C)C)C36C(OC(=O)C6O)OC4(C(=O)O5)C12O (stereo not given) [Ginkgolide B] 82.4
CON(C)C(=O)[C@H](O)[C@H](Cc1ccccc1)NC(=O)c1cc2cc(Cl)ccc2[nH]1 103
OC1c2ccccc2N=C2CCCN21 (stereo not given) [Peganole] 91.1
COc1cc2ncc(-c3ccccc3)nc2cc1OC 107
O=c1cc(-c2ccc(O)cc2)oc2cc(O)c(C3OC(CO)C(O)C(O)C3O)c(O)c12 (stereo not given) [Isovitexin] 88.1

H1.0 immunofluorescence intensity, active:
Oc1cccc(-c2nc(N3CCOCC3)c3oc4ncccc4c3n2)c1 205
